# ± gives the standard deviation of the averaged measurements.
# Assays:
# IL-6-GFP PC-9GR = assay: cell viability (CCK-8 OD) relative to DMSO control (fraction of control); higher = more viable cells; conditions: compound concentration: 10 uM; treatment time: 48 h
# Outline: (§1)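 In 96-well plates, 3000 cells/well of PC-9 or PC-9GR lung cancer cells with lentiviral IL-6-GFP overexpression received each compound of a purchased 510-compound library at a final 10 μM for 48 h. Viability, measured by CCK-8 absorbance, is each well's optical density relative to the vehicle control well. Data come from two independent replicates.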
# IL-6-GFP PC-9 = assay: as above; conditions: compound concentration: 10 uM; treatment time: 48 h
# Outline: as §1
structure (smiles),measurement,setting,value
O=C(O)CCC(=O)c1ccc(-c2ccccc2)cc1 [Fenbufen],cell viability,IL-6-GFP PC-9GR,1 ± 0.06
same,cell viability,IL-6-GFP PC-9,1.08 ± 0.12
CC(=O)OCC(=O)C1(O)CCC2C3CCC4=CC(=O)CCC4(C)C3C(=O)CC21C (stereo not drawn) [Cortisone acetate],cell viability,IL-6-GFP PC-9GR,1.29 ± 0.26
same,cell viability,IL-6-GFP PC-9,1.12 ± 0.1
CC1Oc2cc(cnc2N)-c2c(nn(C)c2C#N)CN(C)C(=O)c2ccc(F)cc21 (stereo not drawn),cell viability,IL-6-GFP PC-9GR,0.802 ± 0.14
same,cell viability,IL-6-GFP PC-9,0.945 ± 0.12
COc1cccc2c1C(=O)c1c(O)c3c(c(O)c1C2=O)CC(O)(C(=O)CO)CC3OC1CC(N)C(OC2CCCCO2)C(C)O1 (stereo not drawn) [Pirarubicin],cell viability,IL-6-GFP PC-9GR,0.33 ± 0.12
same,cell viability,IL-6-GFP PC-9,0.208 ± 0.13
COc1cccc2c1C(=O)c1c(O)c3c(c(O)c1C2=O)CC(O)(C(=O)CO)CC3OC1CC(N)C(O)C(C)O1.Cl (stereo not drawn) [Doxorubicin (Adriamycin) HCl],cell viability,IL-6-GFP PC-9GR,0.159 ± 0.12
same,cell viability,IL-6-GFP PC-9,0.136 ± 0.03
CCc1nc(C(N)=O)c(Nc2ccc(N3CCC(N4CCN(C)CC4)CC3)c(OC)c2)nc1NC1CCOCC1 [Gilteritinib (ASP2215)],cell viability,IL-6-GFP PC-9GR,0.333 ± 0.021
same,cell viability,IL-6-GFP PC-9,0.315 ± 0.11
CS(=O)(=O)n1cc2c(n1)CN(C1COC(c3cc(F)ccc3F)C(N)C1)C2 (stereo not drawn) [Omarigliptin (MK-3102)],cell viability,IL-6-GFP PC-9GR,0.931 ± 0.14
same,cell viability,IL-6-GFP PC-9,1.02 ± 0.25
Nc1ncn(C2OC(CO)C(O)C2O)c(=O)n1 (stereo not drawn) [Azacitidine],cell viability,IL-6-GFP PC-9GR,1.04 ± 0.077
same,cell viability,IL-6-GFP PC-9,0.895 ± 0.15
CC(NCc1ccc(OCc2cccc(F)c2)cc1)C(N)=O.CS(=O)(=O)O (stereo not drawn) [Safinamide Mesylate],cell viability,IL-6-GFP PC-9GR,1.27 ± 0.017
same,cell viability,IL-6-GFP PC-9,0.749 ± 0.14
Cl.c1ccc2c(c1)CCCC2C1=NCCN1 (stereo not drawn) [Tetrahydrozoline HCl],cell viability,IL-6-GFP PC-9GR,0.987 ± 0.049
same,cell viability,IL-6-GFP PC-9,1.13 ± 0.15
CC(=O)N1CC(O)CC1C(=O)O (stereo not drawn) [Oxaceprol],cell viability,IL-6-GFP PC-9GR,1.22 ± 0.15
same,cell viability,IL-6-GFP PC-9,1.05 ± 0.098
Nc1ccccc1NC(=O)c1ccc(CNC(=O)OCc2cccnc2)cc1 [Entinostat (MS-275)],cell viability,IL-6-GFP PC-9GR,0.59 ± 0.036
same,cell viability,IL-6-GFP PC-9,0.465 ± 0.028
CC1CC2C3CCC4=CC(=O)C=CC4(C)C3(F)C(O)CC2(C)C1(O)C(=O)CO (stereo not drawn) [Dexamethasone (DHAP)],cell viability,IL-6-GFP PC-9GR,1.08 ± 0.058
same,cell viability,IL-6-GFP PC-9,0.732 ± 0.072
CN(C)CCC(c1ccc(Br)cc1)c1ccccn1.O=C(O)/C=C\C(=O)O (stereo not drawn) [Brompheniramine hydrogen maleate],cell viability,IL-6-GFP PC-9GR,1.17 ± 0.23
same,cell viability,IL-6-GFP PC-9,1.09 ± 0.15
CC(=O)OC1(C(C)=O)CCC2C3C=C(C)C4=CC(=O)CCC4(C)C3CCC21C (stereo not drawn) [Megestrol Acetate],cell viability,IL-6-GFP PC-9GR,1.22 ± 0.09
same,cell viability,IL-6-GFP PC-9,1.13 ± 0.1
Nc1ccc(C(=O)[O-])c(O)c1.[Na+] [Sodium 4-Aminosalicylate],cell viability,IL-6-GFP PC-9GR,1.02 ± 0.3
same,cell viability,IL-6-GFP PC-9,0.895 ± 0.055
CN(C)c1cc(CNCC(C)(C)C)c(O)c2c1CC1CC3C(N(C)C)C(O)=C(C(N)=O)C(=O)C3(O)C(O)=C1C2=O.Cc1ccc(S(=O)(=O)O)cc1 (stereo not drawn) [Omadacycline tosylate],cell viability,IL-6-GFP PC-9GR,1.02 ± 0.039
same,cell viability,IL-6-GFP PC-9,1.3 ± 0.11
COc1ccc2cc(CCC(C)=O)ccc2c1 [Nabumetone],cell viability,IL-6-GFP PC-9GR,1.29 ± 0.24
same,cell viability,IL-6-GFP PC-9,1.11 ± 0.13
O=C(/C=C/C=C/c1ccc2c(c1)OCO2)N1CCCCC1 [Piperine],cell viability,IL-6-GFP PC-9GR,1.33 ± 0.093
same,cell viability,IL-6-GFP PC-9,1.47 ± 0.33
CC(=O)OCC(CCn1cnc2cnc(N)nc21)COC(C)=O [Famciclovir],cell viability,IL-6-GFP PC-9GR,1.32 ± 0.15
same,cell viability,IL-6-GFP PC-9,1.26 ± 0.18
CC(=O)OC1CCC2(C)C(=CCC3C2CCC2(C)C(c4cccnc4)=CCC32)C1 (stereo not drawn) [Abiraterone Acetate],cell viability,IL-6-GFP PC-9GR,1.48 ± 0.41
same,cell viability,IL-6-GFP PC-9,0.929 ± 0.21
COc1ccc(S(=O)(=O)N(C(C)=O)c2ccccc2/C=C/c2cc[n+]([O-])cc2)cc1,cell viability,IL-6-GFP PC-9GR,0.674 ± 0.091
same,cell viability,IL-6-GFP PC-9,0.753 ± 0.018
Cc1cc2c(C(N)=O)cccc2n1-c1nc2c(c(NCc3ccccc3)n1)COCC2,cell viability,IL-6-GFP PC-9GR,0.204 ± 0.1
same,cell viability,IL-6-GFP PC-9,0.261 ± 0.0057
Cc1ccc(C2OC(CO)C(O)C(O)C2O)cc1Cc1ccc(-c2ccc(F)cc2)s1.Cc1ccc(C2OC(CO)C(O)C(O)C2O)cc1Cc1ccc(-c2ccc(F)cc2)s1.O (stereo not drawn) [Canagliflozin hemihydrate],cell viability,IL-6-GFP PC-9GR,1.12 ± 0.2
same,cell viability,IL-6-GFP PC-9,0.932 ± 0.22

# Reference: the supplement of paper PMC8866396
